# Experimental data reported in PubChem BioAssay (NCI).
# This is part of a sample that, as a whole, favours compounds with a hit. Of some 83,000 tested, about 20% had one in any assay.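 In brief: 96-well plates, 48 h treatment, single concentration, percent growth endpoint.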 Values without a mark were called inactive. Active and inactive are the calls of the source. How the source made its calls: active means growth percent below 10; inactive means the rest.
# Test system: M14 melanoma
# Test: NCI-60 one-dose screen, 48 h (100 = growth as untreated, 0 = no growth, -100 = all killed)
# Conditions: 10 µM unless noted
row,SMILES,growth
1,CNCc1cccc2c1OCCOCCOCCN(CCN1CCOCC1)S(=O)(=O)c1ccc(cc1)-c1cnc(N)c(n1)C(=O)N2,26.4%
2,Cc1cnc(-c2ccc(-c3ccc(NC(=O)Nc4c(F)cc(F)cc4F)cc3F)c3c2C(=O)NC3)[nH]1,16.1%
3,Cc1cc(C)c(NC(=O)c2sc3nc4c(cc3c2N)CCCCCC4)c(C)c1,27%
4,O=C1NN(c2ccccc2)C(c2ccc3c(c2)OCO3)N2CCC[C@@H]12 (some centres not stated),96.6%
5,C=C1C(=O)O[C@H]2[C@H]1CC/C(COC(=O)CCCCCCCCC(=O)OC/C1=C/CC[C@@]3(C)O[C@H]3[C@H]3OC(=O)C(=C)[C@@H]3CC1)=C\CC[C@@]1(C)O[C@@H]21,-44.7% (active)
6,COc1ccc(C2N(c3cc(OC)c(OC)c(OC)c3)C(=O)C2(F)F)cc1F (configuration not stated),24.2%
7,C=C1C(=O)O[C@H]2[C@H]1CC/C(COC(=O)CCCCCCC(=O)OC/C1=C/CC[C@@]3(C)O[C@H]3[C@H]3OC(=O)C(=C)[C@@H]3CC1)=C\CC[C@@]1(C)O[C@@H]21,30.6%
8,O=c1nc(-c2ccccc2)c2cc(-c3ccc(N4CCCC4)nc3)ccc2[nH]1,47.9%
9,O=C(Nc1nc(-c2ccccc2)cs1)c1cc(-c2ccc(Br)cc2)nc2ccccc12,75.3%
10,COc1ccc2nc3c(n2c1)C(=O)C(=O)c1ccccc1-3,-82.9% (active)
11,C=C1C(=O)O[C@H]2[C@H]1CCC(/C=N/c1ncc(Br)cc1N)=C\CC[C@@]1(C)O[C@@H]21,-12.4% (active)
12,COC(=O)c1ccc(NC(=O)CSc2nc(-c3ccc(F)cc3)nc3ccccc23)cc1,70.2%
13,COc1ccc(C2C(c3ccccc3)C(=O)N2c2cc(OC)c(OC)c(OC)c2)cc1I (configuration not stated),8.46% (active)
14,O=[N+]([O-])c1cccc(CN(Cc2cccc([N+](=O)[O-])c2O)c2ccccc2)c1O,67.6%
15,Nc1c(C(=O)Nc2ccccn2)sc2nc3c(cc12)CCCCCC3,7.38% (active)
16,C[C@]12CC[C@@H]3c4ccc(O)cc4CC[C@H]3[C@@H]1C[C@H](O)C2,52.7%
17,COCCOCCOCc1n(Cc2ccc3ccccc3c2)c2ccccc2[n+]1Cc1ccc2ccccc2c1,6.95% (active)
18,COc1ccc(C(=O)c2cc(F)c(F)c(OC)c2F)cc1OC(=O)CCl,-3.12% (active)
19,Nc1cccc(C(=O)Nc2ccc3c(O)c(N=Nc4ccc(N=Nc5ccc(S(=O)(=O)O)cc5)cc4)c(S(=O)(=O)O)cc3c2)c1,98.3%

row,SMILES,growth
1,O=C(Nc1ccccc1)NS(=O)(=O)c1c[nH]c(=S)[nH]c1=O,104%
2,CC(C)CSc1nc(Nc2ccccc2)c(C#N)c(-c2ccc(F)cc2)n1,31.6%
3,CC(C)(C#N)c1cc(F)cc(C(=O)Nc2cc(Nc3ncccc3-c3ncnc4nc[nH]c34)ccc2F)c1,5.28% (active)
4,COc1c(O)cc2oc3cc(O[C@@H]4OC(C)[C@@H](O)[C@H](O)C4O)c(CC=C(C)C)c(O)c3c(=O)c2c1CC=C(C)C (some centres not stated),99.8%
5,O=C(CCCC(=O)Nc1ccc(-n2nnc3cc(Cl)c(Cl)cc32)cc1)Nc1ccc(-n2nnc3cc(Cl)c(Cl)cc32)cc1,68%
6,Cn1cc(-c2ccc3c(c2)ncn3-c2ccc(CC(=O)Nc3cc(C(C)(C)C)on3)cc2)cn1,19.5%
7,CCC1S/C(=N\N=C(/C)c2ccc[nH]2)N(c2ccccc2)C1=O (configuration not stated),115%
8,CC(=O)ON1CCCC(P(=O)(OCOC(=O)C(C)(C)C)OCOC(=O)C(C)(C)C)C1=O (configuration not stated),12.9%
9,Cc1cccc(C)c1Nc1nnc(-c2ccc(F)cc2)o1,96.8%
10,COc1ccc(C2=NN(c3ccc(S(N)(=O)=O)cc3)C(c3ccc(Cl)cc3)C2)c(O)c1 (configuration not stated),51.3%
11,CC(=O)Nc1nc2c(c(N)c1C#N)C(c1cccc(Cl)c1)C1=C(CCCC1=O)N2c1sc2c(c1C#N)CCCC2 (configuration not stated),52.2%
12,C#Cc1ccccc1NC(=O)c1sc2nc3c(cc2c1N)CCCCCC3,56.5%
13,C=C(C)[C@@H]1CC[C@]2(C(=O)N3CCN(C)CC3)CC[C@]3(C)[C@H](CC[C@@H]4[C@@]5(C)C/C(=C/c6ccco6)C(=O)C(C)(C)[C@@H]5CC[C@]43C)[C@@H]12,59.9%
14,CCCCC(=O)Nc1c(C(=O)Nc2ccccc2)sc2nc3c(cc12)C(OC(=O)CCCC)CCC3 (configuration not stated),97.5%
15,C#CC[C@@H]1C[C@]2(C)[C@H]3CC[C@@H]4[C@H]5[C@H](C(=C)C)CC[C@]5(C(=O)O)CC[C@@]4(C)[C@]3(C)CC[C@H]2C(C)(C)[C@H]1O,60.3%
16,Cc1ccc(-c2nc(C#N)c(S(=O)(=O)N(C)CCO)o2)cc1,61.7%
17,FC(F)(F)c1ccc2c(Nc3cccc(C4CC(c5ccccc5)=NN4c4ccc(Cl)cc4)c3)ccnc2c1 (configuration not stated),41.2%
18,COc1ccc2nc(-c3ccc(OC)c(OC)c3)cc(-c3nnc(SCC(=O)Nc4ccc(/C(C)=N\O)cc4)n3-c3ccccc3)c2c1,92.1%
